The campaign covered roughly 310,000 compounds. About 14,000 (4.5%) showed an effect of 50% or more. Effects have a minus sign here. The entries come from a sample that favours strong results as a whole.

From paper PMC4336329 (PLoS ONE, 2015) come the findings set out here.
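Further: peak tail current of the secondary pulse compared with the same well before compound.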

For the assay, the target named is human ether-à-go-go-related gene (hERG) potassium channel (human, UniProt Q12809). In words: primary screen, population patch clamp on CHO cells stably expressing hERG; higher = less effect of the substance.
Chain of human ether-à-go-go-related gene (hERG) potassium channel (Q12809 whole entry, looked up): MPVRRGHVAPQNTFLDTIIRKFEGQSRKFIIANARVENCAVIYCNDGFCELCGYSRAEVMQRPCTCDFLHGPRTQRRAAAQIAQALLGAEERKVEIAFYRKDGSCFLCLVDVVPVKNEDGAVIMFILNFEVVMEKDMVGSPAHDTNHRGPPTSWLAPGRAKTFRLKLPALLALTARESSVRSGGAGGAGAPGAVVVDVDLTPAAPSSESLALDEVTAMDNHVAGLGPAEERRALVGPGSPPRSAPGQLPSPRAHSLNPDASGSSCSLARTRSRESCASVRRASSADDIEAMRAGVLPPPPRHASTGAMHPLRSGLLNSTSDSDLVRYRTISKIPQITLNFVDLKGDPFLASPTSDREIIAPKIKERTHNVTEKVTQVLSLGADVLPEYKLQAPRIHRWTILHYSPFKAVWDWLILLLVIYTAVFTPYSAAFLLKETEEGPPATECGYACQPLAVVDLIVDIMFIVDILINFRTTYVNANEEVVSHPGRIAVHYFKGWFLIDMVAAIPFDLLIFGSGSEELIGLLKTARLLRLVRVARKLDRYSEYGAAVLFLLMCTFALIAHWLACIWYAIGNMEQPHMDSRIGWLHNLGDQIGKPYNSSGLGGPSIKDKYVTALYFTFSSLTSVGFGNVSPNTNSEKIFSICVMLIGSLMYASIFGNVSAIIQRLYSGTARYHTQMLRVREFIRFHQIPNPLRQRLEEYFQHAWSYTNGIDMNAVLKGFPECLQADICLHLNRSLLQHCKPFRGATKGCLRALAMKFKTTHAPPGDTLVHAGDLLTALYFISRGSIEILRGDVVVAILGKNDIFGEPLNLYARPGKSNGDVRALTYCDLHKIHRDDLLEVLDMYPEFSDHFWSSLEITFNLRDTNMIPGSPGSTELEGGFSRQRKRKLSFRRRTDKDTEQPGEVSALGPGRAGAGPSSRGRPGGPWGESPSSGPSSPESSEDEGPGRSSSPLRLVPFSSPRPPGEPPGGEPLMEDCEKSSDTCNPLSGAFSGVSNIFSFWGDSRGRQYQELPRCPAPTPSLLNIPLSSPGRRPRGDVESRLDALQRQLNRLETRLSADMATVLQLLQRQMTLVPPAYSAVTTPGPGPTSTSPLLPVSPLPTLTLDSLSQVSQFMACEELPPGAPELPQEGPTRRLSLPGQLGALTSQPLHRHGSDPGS
For the molecule `Cc1ccc(Cl)c2sc(N3CCN(C(=O)c4ccco4)CC3)nc12`, the “hERG current change (%, negative = inhibition) at 10uM” value stood at -10.3%. Then `CC(C)CCNC(=O)C12CN(Cc3ccccc3)CC1C(c1cccc([N+](=O)[O-])c1)=NO2` (centres unmarked), with -32.9%; and `Cc1ccc(C(=O)C2CCN(CC(=O)Nc3ccc4c(c3)OCCO4)CC2)cc1`, with -2.3%. The result for `Cc1ccc(CN(C)C(=O)c2c(C)nn(-c3ccccc3)c2C)cc1` reads 8.12%; that for `Cc1cccc(CSc2nnc(-c3ccccn3)n2N)c1`, 2.88%. Then `CCN(CC)CCN(C(=O)c1cc2ccccc2cc1OC)c1nc2ccc(OC)cc2s1.Cl`, with -13.4%.

For `O=S(=O)(/C=C/c1ccccc1)N1CCN(c2ccccc2)CC1`, the “hERG current change (%, negative = inhibition) at 10uM” value is on record as -2.08%. `COc1ccc(C(=O)NCc2nnc(SCC(=O)c3ccccc3)n2C)cc1OC`: the “hERG current change (%, negative = inhibition) at 10uM” value came out at -18.2%. For `C=CCn1c2ccccc2c2nnc(SCC(=O)Nc3cc(C)on3)nc21`, the “hERG current change (%, negative = inhibition) at 10uM” value is on record as -8.39%. The result for `CC(=O)Oc1ccc(-c2ccc(C(=O)OCC(=O)N(C)CC(=O)Nc3ccccc3Cl)cc2)cc1` reads -68.9%; that for `COc1ccc2c(=O)c3c(=O)n(CCc4ccccc4)c(C(C)C)nc3oc2c1`, 5.79%. The result for `COc1ccc(/C=C/C(=O)Oc2cccc(/C=N/NC(=O)COc3c(C)cccc3C)c2)cc1` reads 11.8%; that for `O=C(Nc1ccc2[nH]c(=O)[nH]c2c1)C(F)(F)F`, 14.9%; that for `CN(CC(=O)Nc1ccccc1Br)C(=O)c1ccc(-c2ccc(Cl)cc2)o1`, 5.51%. Then `CCC(COC)NCc1cn(-c2ccc(F)cc2F)nc1-c1ccccc1C` (centres unmarked), with -18%; and `OCC1(Cc2ccccc2)CCCN(Cc2ccc3c(c2)OCCO3)C1` (centres unmarked), with -24.6%.

For the molecule `Cn1c(-c2ccccc2)cnc1SCc1nc2ccccc2c(=O)[nH]1`, the “hERG current change (%, negative = inhibition) at 10uM” value is reported as -59.9%.

Turning to `O=C(O)C/C(=C\c1ccc(Cl)cc1)c1nc2ccccc2o1`, the “hERG current change (%, negative = inhibition) at 10uM” value is reported as 6.78%. With `CCOC(=O)C1(CC2CCCCO2)CCN(Cc2nccn2-c2cccc(C)c2)CC1` (centres unmarked), the “hERG current change (%, negative = inhibition) at 10uM” value is 13.2%. The result for `O=C(Nc1ccccn1)C1COc2ccccc2O1` (centres unmarked) reads 16.1%; that for `O=C(NCCc1ccccc1)c1cc(-c2ccccc2)c(N2CCOCC2)s1`, 3.07%; that for `Cc1cc(=O)[nH]c(SCC(=O)NCCC2=CCCCC2)n1`, 28.2%.

For the molecule `CCOC(=O)C1CCN(c2c(NCCCN3CCCCC3)c(=O)c2=O)CC1`, the “hERG current change (%, negative = inhibition) at 10uM” value was 6.88%. The result for `COCCN=c1scc(-c2ccc3c(c2)NC(=O)CO3)n1/N=C(\C)c1ccc(O)cc1` reads -8.23%; that for `NC(=O)Cn1cc(C(=O)c2cccs2)c2ccccc21`, -2.95%; that for `COc1ccc(OC)c(C(O)c2coc3ccc(O)c(CN(C)C)c23)c1` (centres unmarked), -17%. Then `Cc1ccc(OCC(=O)N2CCN(S(=O)(=O)c3ccccc3)CC2)c([N+](=O)[O-])n1`, with -45.8%; and `COc1ccc(NC(=O)C2CC2)cc1-n1cnnn1`, with 5.86%; and `O=C(CN(Cc1ccccc1)S(=O)(=O)c1ccc(Br)cc1)NCC1CCCO1` (centres unmarked), with -77.2%.

`COc1ccc(S(N)(=O)=O)cc1C(=O)OCCCOC(=O)c1cc(S(N)(=O)=O)ccc1OC`: the “hERG current change (%, negative = inhibition) at 10uM” value is given as 4.29%. The result for `CS(=O)(=O)N1CCc2cc(C(=O)Nc3ccccc3)ccc21` reads -1.25%. As to `O=C(c1ccco1)N1CCN(c2c([N+](=O)[O-])nn(-c3ccc(Cl)cc3)[n+]2[O-])CC1`, the “hERG current change (%, negative = inhibition) at 10uM” value is on record as -57.2%. `CN(C)Cc1c(O)ccc2c(=O)c(-c3ccc(Cl)cc3)coc12`: the “hERG current change (%, negative = inhibition) at 10uM” value is on record as -9.92%. Regarding `Cc1cc(S(=O)(=O)Nc2ccc3c(c2)COC3=O)ccc1F`, the “hERG current change (%, negative = inhibition) at 10uM” value is 7.2%. Then `CCCN(CCC)C1=CC(=[N+]2CCCC2)CC(C)(C)C1.[I-]`, with -72.4%. The result for `Cc1cc(/C=N/NC(=O)c2ccc(O)cc2)c(C)n1C1CC1` reads 20.4%; that for `Cc1ccc2c(c1)N(CCC(=O)N1CCC3(CC1)OCCO3)C(=O)CO2`, -16.8%; that for `Cc1cc(-c2nn3c(C)nnc3s2)ccc1NC(=O)C(C)(C)C`, 10.7%. The result for `COc1ccc(COC(=O)C2CCN(S(=O)(=O)c3ccc(Cl)cc3)CC2)cc1` reads 30%; that for `COc1cccc(/C=C2\SC(=O)N(CC(=O)NCCCn3ccnc3)C2=O)c1`, -31.6%.

Regarding `CCCn1nc(Oc2nc(NCC)nc(NCC)n2)ccc1=O`, the “hERG current change (%, negative = inhibition) at 10uM” value came out at 1.1%. Then `CCN1CCN(C(=O)Nc2cc(Cl)ccc2OC)CC1`, with 2.98%. Consider `CC(C)(O)C#Cc1ccc(C(=O)N2CCN(c3ccc(Cl)cc3)CC2)cc1`, for which the “hERG current change (%, negative = inhibition) at 10uM” value is reported as -9.19%. Then `Cc1nc2c3ccccc3nc(NNC(=O)CCC(=O)N3CCN(c4ccccc4)CC3)n2n1`, with -28.5%.

Regarding `O=C(c1ccc2snnc2c1)N1CCSCC1`, the “hERG current change (%, negative = inhibition) at 10uM” value is recorded as 4.21%. Consider `COc1ccccc1N1CCN(c2ccc([N+](=O)[O-])cn2)CC1`, for which the “hERG current change (%, negative = inhibition) at 10uM” value is 0.823%. The result for `CCN(CC)CCCn1c(=S)[nH]c2ccc(Cl)cc2c1=O` reads -63.7%; that for `Cc1cc(N2CCOCC2)nc2ccc(NC(=S)NCCC(C)C)cc12`, -64.1%. `COc1ccc(-n2cnnc2SC(C)C(=O)Nc2cccc([N+](=O)[O-])c2)cc1` (centres unmarked): the “hERG current change (%, negative = inhibition) at 10uM” value was -59.3%. Then `COCc1c(C(=O)N2CCN(Cc3nc4ccccc4s3)CC2)oc2ccccc12`, with -72.5%; and `O=C(NC1CCN(Cc2ccccc2)CC1)c1ccc(Cl)cc1Cl`, with -75%; and `CCOC(=O)C1CCCN(CCC(C)c2ccccc2)C1` (centres unmarked), with -36.5%. Then `O=C(N/N=C/c1c(O)ccc2ccccc12)c1cccnc1`, with 7.7%; and `COc1ccccc1C(=O)COC(=O)CCNS(=O)(=O)c1ccc(C)c(C)c1`, with -21.9%. Turning to `CC1CCN(S(=O)(=O)c2ccc3c(c2)N(CC(=O)NCCCN2CCCCC2)C(=O)CS3)CC1`, the “hERG current change (%, negative = inhibition) at 10uM” value is -10.6%. As to `CN1/C(=C/c2cccc[n+]2C)Sc2ccccc21.[I-]`, the “hERG current change (%, negative = inhibition) at 10uM” value is on record as -22.7%.
